High-throughput results as filed in PubChem.
tim10-1 inh: tim10-1 yeast growth inhibition. S. cerevisiae tim10-1 ts strain growth, BacTiter-Glo, 24 h. 330,000 tested, 2.2% active. inhibition, % at 20 µM;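 active = inhibition of at least 40%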;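 also: mutant grown at 25 °C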
Beta2AR agonist: agonists of human beta-2 adrenergic receptor inducing internalization; AID 504454; Am2.2-beta2AR cells, FAP receptor internalization, flow cytometry; 340,000 tested, 0.43% active; response, % (concentration not given with the values);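 active = response above a set limit, near 3 SD of response in nonfluorescent compounds, cut at about 42% in these data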
Target sequence (P07550 whole entry, looked up): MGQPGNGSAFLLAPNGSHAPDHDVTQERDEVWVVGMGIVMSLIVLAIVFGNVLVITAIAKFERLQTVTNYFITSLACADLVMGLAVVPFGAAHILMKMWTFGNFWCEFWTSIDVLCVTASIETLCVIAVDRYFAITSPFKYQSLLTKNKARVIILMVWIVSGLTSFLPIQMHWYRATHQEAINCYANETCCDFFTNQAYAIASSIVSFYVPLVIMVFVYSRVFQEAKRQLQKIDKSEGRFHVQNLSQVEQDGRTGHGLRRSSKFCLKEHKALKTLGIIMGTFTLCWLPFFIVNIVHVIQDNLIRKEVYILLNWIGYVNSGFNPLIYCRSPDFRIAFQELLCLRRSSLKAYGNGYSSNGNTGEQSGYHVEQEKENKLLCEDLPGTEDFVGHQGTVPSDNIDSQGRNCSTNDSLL
PfHsp90 set2: growth inhibition of yeast expressing Plasmodium Hsp90 | inhibition, % at 9.4 µM | 310,000 tested, 0.32% active | S. cerevisiae expressing PfHsp90, BacTiter-Glo ATP, 48 h; yeast lacking PDR1 and PDR3 efflux regulators;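 active = every replicate shows inhibition above about 80%, whatever the replicate mean, limit read from the data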
TIM10 inh: inhibits growth of TIM10 yeast strain. S. cerevisiae TIM10 strain growth, BacTiter-Glo luminescence, 24 h. inhibition, % at 10 µM. 330,000 tested, 1.4% active. AID 463195;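 active = inhibition of 40% or more at the single tested concentration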;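 also: wild-type TIM10 isogenic control strain grown at permissive 25 °C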
tim23-1 inh: growth inhibitors of tim23-1 mutant yeast | AID 463212 | 330,000 tested, 1.3% active | inhibition, % at 20 µM | S. cerevisiae tim23-1 growth, BacTiter-Glo luminescence, 24 h;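 active = growth inhibition of the mutant yeast at or above 50%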;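 also: temperature-sensitive mutant grown at 25 °C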
TIM10 conf: confirmation of TIM10 yeast growth inhibitors; S. cerevisiae tim10 strain growth, BacTiter-Glo luminescence, 24 h; 4,600 tested, 63% active; shares compounds with TIM10 inh; inhibition, % at 10 µM;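 active = inhibition of yeast growth at or above a set limit in either of two replicates at 10 µM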; also: this counterscreen used the strain with wild-type TIM10
Numbers stand for hits; i = inactive; nt = no result shown. The list is not random: actives were taken first. Their share in the collection is about 3.8%.

SMILES | tim10-1 inh | Beta2AR agonist | PfHsp90 set2 | TIM10 inh | tim23-1 inh | TIM10 conf
Cc1nc2ccc(-c3nc4ccccc4o3)cc2[nH]1 | i | i | i | 47 | i | 34
CSc1ccccc1NC(=S)NC1CCCC1 | i | i | i | i | i | nt
Cc1ccc(S(=O)(=O)NCCSc2nnnn2-c2cc(C)ccc2C)cc1 | i | i | i | 45 | i | i
COc1ccc(C/C(N)=N/OC(=O)c2ccc(Cl)cc2)cc1 | i | i | i | 49 | i | 59
COc1cccc2cc(-c3nc4ccccc4[nH]3)c(=O)oc12 | i | i | i | 54 | i | 36
NNC(=O)CC(=O)NC1(Cc2ccc(O)cc2)CCCCC1 | i | i | i | i | i | nt
COC(=O)C1=NN(c2ccccc2)C2(S1)SC(C(C)=O)=C(C)N2c1ccccc1 (centres undefined) | i | i | i | i | i | nt
COc1cccc(C2NC(=O)c3ccccc3O2)c1OCc1ccccc1F (centres undefined) | i | i | i | 43 | i | i
CS(=O)(=O)N1CCN(c2ccccc2NC(=O)c2ccc(-c3ccc(Cl)cc3Cl)o2)CC1 | i | i | i | i | i | nt
O=C(Nc1ccc(S(=O)(=O)N2CCCCCC2)cc1)c1ccco1 | i | i | nt | 48 | i | i
COc1cccc(C2NC(=O)c3ccccc3O2)c1OC (centres undefined) | i | i | nt | i | i | nt
CCn1c(C)cs/c1=N\C(=S)Nc1ccccc1C | i | i | i | 41 | i | i
O=C(NC1CC1)C1CCN(S(=O)(=O)c2ccc(Cl)c([N+](=O)[O-])c2)CC1 | i | i | i | i | i | nt
CCOc1ccc(NC(=O)CSc2nc(C)cc(C)n2)cc1 | i | i | i | i | i | nt
CC(=O)c1ccc(S(=O)(=O)N2CCN(c3nn(C)c(=O)n(C)c3=O)CC2)cc1 | i | i | i | i | i | nt
O=C(COc1ccc(-c2nnc(N3CCCCC3)c3ccccc23)cc1)N1CCCCC1 | i | i | i | 42 | i | i
O=C(CSc1ncnc2ccccc12)c1ccc2c(c1)OCCO2 | i | i | i | 47 | i | i
COc1cccc(CNCCc2c[nH]c3ccccc23)c1OCc1ccc(F)cc1 | i | i | i | i | i | nt
Cc1ccc(S(=O)(=O)n2nc(OC(=O)c3ccccc3F)cc2N)cc1 | i | i | i | 46 | i | 48
CC/C(=N\NS(=O)(=O)c1ccc(C)cc1)c1ccco1 | i | i | i | i | i | nt
Cc1cccc(NC(=O)c2cc(-c3ccc(C)c(C)c3O)n[nH]2)c1 | i | i | i | i | i | nt
O=C1NC(=S)N(c2cccc(Cl)c2)C12CCCCC2 | i | i | i | 44 | i | i
Cc1cc(-c2ccccc2)nc(N/N=C/c2ccco2)n1 | i | i | nt | 45 | i | 37
COC(=O)Cc1c(C)c2cc(Cl)c(OC(=O)c3ccco3)cc2oc1=O | i | i | i | 54 | i | 40
CSc1nc(NCc2ccco2)c2ccccc2n1 | i | i | i | 40 | i | i
SMILES | tim10-1 inh | Beta2AR agonist | PfHsp90 set2 | TIM10 inh | tim23-1 inh | TIM10 conf
COC(=O)c1ccc(NC(=S)NC2CCc3ccccc32)cc1 (centres undefined) | i | i | i | 47 | i | 31
CCCOc1ccc(C(=O)Nc2ccc(N(C)C)cc2)cc1 | i | i | i | i | i | nt
CN(C)S(=O)(=O)c1cccc(NC(=S)NC(=O)C2CCCCC2)c1 | i | i | i | 41 | i | 35
Cc1cc(C(=O)O)c2ccccc2n1 | i | i | i | i | i | nt
C=CCn1c(SCc2c(Cl)cccc2Cl)nnc1-c1cccnc1 | i | i | i | 41 | i | i
Cc1ccc(S(=O)(=O)NCc2ccco2)cc1C | i | i | i | i | i | nt
O=C(N/N=C/c1ccccn1)c1ccc(N/N=C/c2ccccn2)cc1 | i | i | i | 62 | i | 34
O=C(CSc1ncnc2sc3c(c12)CCCC3)c1ccco1 | i | i | i | i | i | nt
Cc1nn(C)c(C(=O)Nc2ccn(C34CC5CC(CC(C5)C3)C4)n2)c1[N+](=O)[O-] | i | i | i | i | i | nt
CC12CCC(C(=O)Nc3nccs3)(OC1=O)C2(C)C (centres undefined) | i | i | nt | i | i | nt
O=C(N/N=C/c1ccc(Br)o1)c1ccc2c(c1)OCCO2 | i | i | i | 56 | i | 63
Cc1ccc(-n2c(-c3ccccc3)c[n+]3c2CCC3)cc1 | i | i | i | i | i | nt
O=C(c1ccc(Cn2c(=S)[nH]c3ccccc3c2=O)cc1)N1CCN(c2ccccn2)CC1 | i | i | nt | 73 | i | i
COC(=O)CSc1nc(SC)nc2c1sc1nc(-c3ccco3)c3c(c12)CC(C)(C)OC3 | nt | i | i | nt | nt | nt
O=C(NC(=S)Nc1ccccc1Cl)c1csnn1 | i | i | i | i | i | nt
Cc1ccc(C(=O)N2[C@@H]3CN(C)C(=O)[C@@]2(Cc2ccccc2)[C@H]2C(=O)N(Cc4ccccc4)C(=O)[C@@H]32)cc1 | nt | i | i | nt | nt | nt
C/C(=N\Nc1ccc(S(=O)(=O)N2CCCCC2)cn1)c1cccc(Br)c1 | i | i | i | 41 | i | 45
Cc1ccn(CCC(=O)NC2CC(C)(C)Cc3c2cnn3-c2ccccc2C)n1 (centres undefined) | i | i | i | i | i | nt
O=C(c1ccco1)N1CCCC(c2nc3c(nnn3Cc3ccccc3)c(=O)[nH]2)C1 (centres undefined) | i | i | i | i | i | nt
Cc1cc(NC(=S)NC(=O)C2CC2)ccc1Br | i | i | nt | 41 | i | 42
Cc1ccc(Sc2cnn(-c3ccccc3)c(=O)c2Cl)cc1 | i | i | i | 52 | i | 46
CC(C)c1cccc(C(C)C)c1NC(=O)CNCC(O)c1ccccc1 (centres undefined) | i | i | i | i | i | nt
N#Cc1nc(-c2ccco2)oc1NCCc1ccccc1 | i | i | i | 65 | i | 57
COc1ccc2c(c1)CC=C1C2CCC2(C)C(=O)C(=NO)CC12 (centres undefined) | nt | i | nt | nt | nt | nt
Cc1cc(N/N=C/c2ccccc2O)c2ccccc2n1 | i | i | i | 59 | i | 27
SMILES | tim10-1 inh | Beta2AR agonist | PfHsp90 set2 | TIM10 inh | tim23-1 inh | TIM10 conf
COCCn1c(C)cc(C(=O)COc2ncnc3ccc(Br)cc23)c1C | i | i | i | 43 | i | i
CCc1ccc(OCC2NCCc3cc(OC)c(OC)cc32)cc1 (centres undefined) | i | i | i | i | i | nt
CCOc1ccc(C2=NNC(c3cccnc3)=Nc3ccc(OC)cc32)cc1 | i | i | i | 51 | i | i
S=C(NCCc1ccccc1)Nc1ccc(Cl)cc1Cl | i | i | i | 49 | i | 49
COc1cccc(-c2nn(C)c3sc(C(=O)N4CCOCC4)cc23)c1 | i | i | i | i | i | nt
CCn1nccc1C(=O)Nc1ccc(Cl)cn1 | i | i | i | i | i | nt
COc1cc2c(c(OC)c1OC)-c1ccc(SC)c(=O)cc1C(NC=O)CC2 (centres undefined) | nt | i | i | nt | nt | nt
CC(C)c1ccc(S(=O)(=O)N2CCN(C(=O)C3=COCCO3)CC2)cc1 | i | i | i | 97 | i | i
COc1ccc(S(=O)(=O)n2nc(OC(=O)c3ccc(C)cc3)cc2N)cc1 | i | i | i | 53 | i | 35
COc1ccc(S(=O)(=O)n2nc(OC(=O)c3ccccc3)cc2N)cc1 | i | i | i | 49 | i | i
